Only some compounds are listed: those with a hit (about 1.3% of all), similar ones and a draw of the others.
PKM2 activator: increases activity of human pyruvate kinase M2; purified PKM2, Kinase-Glo ATP luminescence, activation; response scale: 0% is enzyme alone, no compound; Potency, µM (series often up to 57.5 µM), inactives show at the top dose activation, actives largely listed as activators; 0.34% of 260,000 active; note: nearly all actives have a fitted effect of over 55% in size
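hPK-M2, >95% pure; 0.1 mM ADP / 0.5 mM PEP final; imidazole pH7.2 buffer w/ 7 mM MgCl2, 50 mM KCl; 1 h RT; Kinase-Glo lum. Intermediate enzyme activity for dual inhibitor/activator qHTS.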
GALK inhibitor: blocks human galactokinase activity; P51570; Purified GALK, Kinase-Glo residual ATP luminescence; Potency, µM (doses to about 57.5 µM), inactives show at the highest dose activity change, negative = inhibition, hits mostly inhibitors; 0.007% of 270,000 active
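5 nM enzyme, 35 uM ATP, 100 uM galactose, 20 mM HEPES pH8.0, 5 mM MgCl2; 1 h RT; residual ATP by Kinase-Glo Plus luminescence, qHTS format.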
Apoferritin bind: binds horse apoferritin like a general anesthetic | P02791 | 0.074% of 350,000 active | Potency, µM (top dose mostly 77.5 µM), for the others: at the top dose activity change, negative = displacement, hits mostly inhibitors | apoferritin/1-aminoanthracene competitive binding, fluorescence | AID 485281; note: nearly all actives have a fitted effect of over 20% in size
Target sequence (P02791 2-175 limits assumed): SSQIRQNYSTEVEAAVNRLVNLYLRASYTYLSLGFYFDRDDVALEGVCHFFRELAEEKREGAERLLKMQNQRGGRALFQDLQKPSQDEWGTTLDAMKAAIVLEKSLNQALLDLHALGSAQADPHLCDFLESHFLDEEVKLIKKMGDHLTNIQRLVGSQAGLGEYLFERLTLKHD
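Read-out: endpoint 1-AMA fluorescence, excitation 380 nm and emission 535 nm, after compounds sit 10 min at room temperature with 10 uM horse-spleen apoferritin in 50% saturated 1-AMA/PBS. Values come from four-parameter Hill fits.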
TrxR1 substrate: is turned over as a substrate by rat TrxR1; purified TrxR1 substrate turnover, NADPH consumption readout; Potency, µM (highest dose often 114 µM), for the others: top-dose activity change, negative = substrate turnover; 0.01% of 390,000 active; note: nearly all actives have a fitted effect of over 50% in size
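Rat TrxR1, dispensed at 90 nM, was prereduced with 400 uM NADPH (final) for 5 min at ~22 deg C, then incubated with compound 15 min before 400 uM selenite. A first-read NADPH fluorescence drop versus no-compound background flagged substrates.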
mIDH1 inhibitor: blocks human mutant IDH1 R132H enzyme. O75874. IDH1-R132H enzyme, NADPH consumption, diaphorase/resazurin fluorescence. Potency, µM (highest dose often 76.6 µM), inactives show top-dose activity change, negative = inhibition, hits mostly inhibitors. 0.093% of 390,000 active. AID 602179; note: nearly all actives have a fitted effect of over 65% in size
Target sequence (O75874 whole entry R132H, stated change not applied): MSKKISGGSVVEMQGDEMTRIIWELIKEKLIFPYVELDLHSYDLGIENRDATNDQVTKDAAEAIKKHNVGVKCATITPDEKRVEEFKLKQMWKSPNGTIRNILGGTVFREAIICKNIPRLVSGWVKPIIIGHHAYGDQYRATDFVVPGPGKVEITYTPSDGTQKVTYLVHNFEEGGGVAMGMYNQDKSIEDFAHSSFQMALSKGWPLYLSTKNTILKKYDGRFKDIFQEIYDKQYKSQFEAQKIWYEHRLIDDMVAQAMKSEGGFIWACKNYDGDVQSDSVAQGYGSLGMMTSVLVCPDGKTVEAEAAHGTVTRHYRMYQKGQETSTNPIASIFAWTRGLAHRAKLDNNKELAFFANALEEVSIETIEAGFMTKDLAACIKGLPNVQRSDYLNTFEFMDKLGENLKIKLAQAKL
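IDH1-R132H (0.5 ug/mL dispensed) in pH 7.5 Tris buffer was preincubated 30 min with compound, then given a substrate mix of 0.016 mM NADPH and 2 mM alpha-KG for 80 min at room temperature; remaining NADPH was read by diaphorase/resazurin fluorescence.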
rTrxR1 inhibitor: blocks rat thioredoxin reductase 1; AID 588453; Potency, µM (top dose mostly 114 µM), for the others: at the highest dose activity change, negative = inhibition, actives largely listed as inhibitors; 1% of 390,000 active; recombinant rTrxR1, NADPH fluorescence consumption, selenite substrate; O89049; note: nearly all actives have a fitted effect of over 65% in size
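Rat TrxR1 (90 nM in the dispensed reagent) was pre-reduced with 400 uM NADPH for 5 min at room temperature, then incubated with compound for 15 min. After 400 uM selenite was added, NADPH fluorescence (Ex 340/Em 450 nm) was followed for 8 min.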
* marks the source's active call; other numbers are inactive results; i = inactive; u = inconclusive; x = not tested or not shown; [ ] = dose if it differs, or a comment. Calls come from the whole dose curve; as a rule, active = well fitted curve in the direction sought with a large enough effect; inconclusive = small, poorly fitted or top-dose-only effect, or another doubt; inactive = no such curve, though single readings can be large; an effect the other way counts as inactive or inconclusive. % is set by controls: 0 for no effect and ±100 for the full control effect; potency is the fitted concentration of half-maximal effect.

SMILES	PKM2 activator	GALK inhibitor	Apoferritin bind	TrxR1 substrate	mIDH1 inhibitor	rTrxR1 inhibitor
Nc1ccc2c(c1)C=C/C2=C\c1ccccc1	x	x	x	-12%	x	-23%
COc1ccc(C(c2nnnn2C2CCCCC2)N2CCN(c3ccc(OC)cc3)CC2)cc1 (configuration not stated)	0%	-1%	-7%	4%[57.1 µM]	2%	11%[57.1 µM]
O=C(CCl)Nc1cccc2ncccc12	10%	1%	5%	-4%	8%	50µM*
COc1ccc(C2Nc3ccccc3-c3cc(C)nn32)c(OC)c1 (configuration not stated)	x	x	-10%	11%[57.1 µM]	-13%	10%[57.1 µM]
Cc1ccc2[nH]c(=O)c(CN(Cc3cccnc3)Cc3nnnn3CC3CCCO3)cc2c1 (configuration not stated)	6%	2%	-6%	4%[57.1 µM]	-17%	14%[57.1 µM]
COc1ccc2c(c1)CCc1c(C(=O)N(C)c3ccccc3)noc1-2	2%	-1%	u	-3%	-11%	79µM*
Cc1ccc(N2CCN(C(=O)CCc3c(C)nc4ncnn4c3C)CC2)c(C)c1	x	x	-10%	11%	-5%	41%
O=C(Nc1nccs1)c1ccc(S(=O)(=O)NCC2CCCCC2)cc1	1%	-6%	14µM*	6%	-2%	14%
CCc1ccc(Cn2c(CNS(=O)(=O)c3ccc([N+](=O)[O-])cc3)nc3cccnc32)cc1	x	x	u	-4%[57.1 µM]	0%	-1%[57.1 µM]
O=S(=O)(Nc1cc(Sc2ncn[nH]2)c(O)c2ccccc12)c1ccccc1	-15%	-3%	-15%	25µM*	24%	11µM*
Cc1cccc(C)c1NC(=O)CCS(=O)(=O)c1ccc2c(c1)CC(C)N2C(=O)C1CC1 (configuration not stated)	x	x	7%	-14%	3%	u
Cc1cc(C)c2[nH]c(=O)c(C(c3nnnn3CC3CCCO3)N3CCC(C)CC3)cc2c1 (configuration not stated)	3%	-2%	u	7%[57.1 µM]	1%	20µM*
CCc1ccc(S(=O)(=O)NC(=S)NC2CCCCC2)cc1	3%	0%	-7%	5%[57.1 µM]	-3%	6.3µM*
COc1cccc(NC(=O)COc2ccccc2C(=O)Nc2ccccc2)c1	x	x	x	-7%	x	0%
Cn1cc([N+](=O)[O-])c(C(=O)Nc2ccc(C3CCCCC3)cc2)n1	2%	-4%	7.9µM*	-9%	12%	23%
CCOC(=O)c1ccc(-c2ccc(C=O)o2)cc1	3%	13%	-4%	72%[57.1 µM]	3%	u
O=[N+]([O-])c1c(NCCCO)cc(Sc2nc3ccccc3s2)c2nonc12	-24%	8%	u	-1%	7%	0.63µM*
O=C(c1ccco1)N1CCN(C(=O)c2cccs2)CC1	0%	-2%	-4%	9%[57.1 µM]	16%	2%
O=C(c1ccc(Br)o1)N1CCC(c2nc3ccccc3[nH]2)CC1	x	x	x	-3%	10%	45µM*
CSc1nc(N)nc(SCC(=O)Nc2cccc(F)c2)c1C#N	1.4µM*	-2%	39%	13%	-1%	12%
O=S(=O)(c1ccc(Cl)cc1)c1nc(-c2ccccc2F)oc1NCc1ccccc1	x	x	108%	43%	-5%	92%
CCOc1ccc(C2C(=O)N(C3CCCCCC3)CC(=O)N2CCc2ccc(OC)c(OC)c2)cc1OC (configuration not stated)	x	x	-7%	-3%[57.1 µM]	-13%	10%[57.1 µM]
CN(C)c1ccc(/C=C2\C=Cc3ccccc32)cc1F	x	x	x	-4%	x	-2%
Cc1ccc(CN2C(=O)N/C(=C\c3ccc(-c4ccc(C(=O)O)cc4C)o3)C2=O)cc1	9%	-6%	-10%	10%	-1%	-7%
COc1ccc(F)cc1S(=O)(=O)NCC(c1ccco1)S(=O)(=O)c1cccs1 (configuration not stated)	x	x	-3%	3%[57.1 µM]	4%	u
SMILES	PKM2 activator	GALK inhibitor	Apoferritin bind	TrxR1 substrate	mIDH1 inhibitor	rTrxR1 inhibitor
COc1ccc(C(NC(C)=O)c2ccc3cccnc3c2O)cc1OC (configuration not stated)	x	x	x	-5%	x	1%
CC(C)CN(C)c1ccc(/C=C2\C=Cc3ccccc32)cc1	x	x	x	-3%	x	45µM*
CC(C)C(OC(=O)c1oc2ccccc2c1CSC1CCCCC1)C(=O)NC(N)=O (configuration not stated)	3%	0%	-9%	x	x	x
CCN1C(C(=O)c2ccccc2)=C(OC(=O)COc2ccc(OC)cc2)c2ccccc2S1(=O)=O	x	x	-14%	5%	-2%	13µM*
COc1cc2c(NC3CCN(C)CC3)nc(N3CCCN(C)CC3)nc2cc1OCCCN1CCCCC1	x	x	x	61%	x	-9%
COc1ccc2ncc3c(-c4ccc(C)c(C)c4)nn(CC(=O)NC4CCCCC4)c3c2c1	x	x	-4%	-2%[57.1 µM]	-2%	12%[57.1 µM]
O=C(COc1ccc(/C=C\[N+](=O)[O-])cc1)N1CCOCC1	13%	11%	-2%	7%	-2%	14µM*
CCc1ccc(NC(=O)Cn2ncc3c4ccccc4n(C)c3c2=O)cc1	1%	-4%	-3%	2%	-7%	5%
CC(C)c1ccc(C(=O)CC2(O)C(=O)N(CCc3ccccc3)c3ccc(Cl)cc32)cc1 (configuration not stated)	x	x	-19%	6%	16%	24%
CC(Sc1nc(NCc2ccccc2)nc(N(C)C)n1)C(=O)Nc1ccccc1 (configuration not stated)	21%	0%	-15%	-9%	1%	12%
Oc1ccc(/C=C/c2ccc(/C=C/c3ccc(O)cc3)c(Br)c2)cc1	x	x	x	75%[57.1 µM]	x	22µM*
COc1ccc(CCNC(=O)CS(=O)Cc2nc(-c3ccccc3F)oc2C)cc1OC (configuration not stated)	x	-2%	-2%	24%	2%	50µM*
COc1cc2c(cc1OC)C1=C(C#N)COCN1CC2	0%	3%	36%	20%	2%	13µM*
N#C/C(=C\c1ccc(C#N)cc1)C(=O)c1ccccc1	22µM*	-1%	4%	1%[57.1 µM]	-12%	u
Cc1ccccc1-c1nc(CN2CCN(C(=O)c3ccco3)CC2)c(C)o1	-4%	-3%	-7%	-6%	1%	56µM*
CCCS(=O)(=O)c1ncc(Cl)c(C(=O)N2CCN(c3ccc(OC)cc3)CC2)n1	x	x	-20%	5%[57.1 µM]	6%	8.9µM*
COc1cccc(CNC(=O)CCS(=O)(=O)c2cccc3nonc23)c1	4%	2%	-13%	-1%	-2%	16µM*
Cc1ccc(/C=C/C(=O)N2CCN(S(=O)(=O)c3c(C)c(C)cc(C)c3C)CC2)o1	3.2µM*	0%	-22%	-4%[11.4 µM]	4%	-76%[57.1 µM]
Cc1cc(C)nc(SCc2cc(=O)c(OC(=O)c3ccc(S(=O)(=O)N4CCCC4)cc3)co2)n1	u	1%	-11%	4%	-4%	16µM*
CC(C)(C)c1ccc(C(=O)NCC(c2cccs2)S(=O)(=O)c2ccccc2)cc1 (configuration not stated)	x	x	-1%	0%[57.1 µM]	-1%	15%[57.1 µM]
